From PubChem BioAssay
This is a sample that favours compounds with a hit; in the whole collection about 4.1% have one here.
NLRP3 yeast inh: NALP3 inflammasome inhibitors in reconstituted yeast, primary screen, luminescence, uHTS | Yeast reconstituted NLRP3/ASC/caspase-1, beta-gal luminescence, 24 h | inhibition, % at 10 µM | actives 0.39% (n = 330,000);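 active = inhibition of 50% or more; inactive = inhibition below 50%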;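 also: plate controls were induced DMSO wells for no effect and uninduced yeast grown without galactose for full effect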
tim10-1 inh: growth inhibitors of tim10-1 mutant yeast, primary screen, luminescence, uHTS; S. cerevisiae tim10-1 ts strain growth, BacTiter-Glo, 24 h; inhibition, % at 20 µM; actives 2.2% (n = 330,000); AID 463190, 2010;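 active = inhibition of at least 40%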;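 also: mutant grown at 25 °C; 0% = DMSO wells with yeast and 100% = wells holding no yeast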
PfHsp90 set2: growth inhibition of PfHsp90-expressing yeast, primary screen, antimalarial PfHsp90 inhibitor project, S. cerevisiae, BacTiter-Glo luminescence, single point, set 2 | actives 0.32% (n = 310,000) | inhibition, % at 9.4 µM | BacTiter-Glo ATP, 48 h; yeast lacking PDR1 and PDR3 efflux regulators;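 active = every replicate shows inhibition above about 80%, whatever the replicate mean, limit read from the data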;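 also: 0% = DMSO neutral controls and 100% = 20 µM radicicol positive controls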
NALP1 yeast inh: NALP1 inflammasome inhibitors in reconstituted yeast, colorimetric, S. cerevisiae, triplicate retest | S. cerevisiae NALP1/ASC/caspase-1 growth, X-gal OD620, 72 h | inhibition, % at 10 µM | actives 0.61% (n = 280,000); in the data active = inhibition mostly above about 24%, no sharp cut-off; inactive = mostly below about 32%
tim23-1 inh: growth inhibitors of tim23-1 mutant yeast, primary screen, luminescence, uHTS. S. cerevisiae tim23-1 growth, BacTiter-Glo luminescence, 24 h. inhibition, % at 20 µM. actives 1.3% (n = 330,000). AID 463212, 2010;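 active = growth inhibition of the mutant yeast at or above 50%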;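 also: temperature-sensitive mutant grown at 25 °C; plate controls were DMSO-treated mutant yeast for no effect and medium wells lacking yeast for full effect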
TIM10 inh: growth inhibitors of isogenic TIM10 control yeast, primary screen, counter-screen for tim10-1 yeast inhibitor project, luminescence, uHTS | S. cerevisiae TIM10 strain growth, BacTiter-Glo luminescence, 24 h | actives 1.4% (n = 330,000) | inhibition, % at 10 µM;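 active = inhibition of 40% or more at the single tested concentration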;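 also: wild-type TIM10 isogenic control strain grown at permissive 25 °C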
* hit, by the source's call; nt = no result given.

SMILES | NLRP3 yeast inh | tim10-1 inh | PfHsp90 set2 | NALP1 yeast inh | tim23-1 inh | TIM10 inh
O=[N+]([O-])c1cnccc1Nc1ccccc1 | 7 | -1 | 18 | 33* | 7 | -17
CCC(=O)N1c2ccc(S(=O)(=O)N3CCN(c4ccc([N+](=O)[O-])cc4)CC3)cc2CC1C (stereo not drawn) | 5 | 5 | -6 | -23 | 13 | -14
Cc1nc(SCc2nc3ccc(Br)cc3[nH]2)c2oc3ccccc3c2n1 | 35 | 20 | 8 | nt | 44 | -1
O=C(Nc1cccc(Cl)c1N1CCCC1)c1ccc(Br)o1 | 19 | 14 | -16 | 12 | 12 | -43
C=CCSC(=S)NC1CCS(=O)(=O)C1 (stereo not drawn) | 25 | 10 | -9 | 82* | 27 | 15
CCC(=O)n1nc(-c2ccc(OC)cc2)nc1N | 6 | 12 | 3 | 24* | 15 | -11
CCc1nnc(N/N=C/c2cc(Br)c(O)cc2O)n1N | -5 | 5 | -8 | -8 | 4 | 2
OCCCn1c(C2CCCN2c2nc(-c3ccc(F)cc3)cs2)nc2cc(Cl)c(Cl)cc21 (stereo not drawn) | 8 | 18 | 107* | nt | 4 | -3
CN(C)CCNC(=S)Nc1ccccc1Cl | 13 | -15 | 27 | 11 | -18 | -12
CC1(C)N=C(SCC(=O)Nc2ccc(Cl)cc2)C(c2ccc(Cl)cc2)=N1 | 40 | 30 | 110* | 36* | 28 | 34
N#C/C(=C/c1ccc(O)cc1)C(=O)NCc1ccc(Cl)cc1 | 4 | -15 | 103* | 0 | 6 | 17
C1CCCCCC2(CCCCC1)OCC(CN1CCOCC1)O2 (stereo not drawn) | 36 | 0 | 0 | 54* | 6 | 16
CC(C)n1cnc2cc(NC(=O)c3ccco3)ccc21 | 2 | 1 | -11 | 0 | 30 | -4
CC(NC(=O)CCC1COc2ccccc2O1)c1ccccc1 (stereo not drawn) | 20 | 11 | 17 | 42* | 14 | -11
O=C1NC(=S)S/C1=C\c1cc2ccccc2nc1N1CCCCC1 | 34 | 6 | 108* | 17 | 38 | 36
CC(=O)Nc1ccc(C2=CC(=O)CC(C)(C)C2)cc1 | 7 | 4 | -17 | nt | 12 | 2
Fc1ccccc1NC(=S)NCCc1cccc(Cl)c1 | 16 | 27 | -9 | 30* | 46 | 30
CCN1CCCC1CN(Cc1cc2ccc(C)cc2[nH]c1=O)C(=S)Nc1ccccc1C(=O)OC (stereo not drawn) | 26 | 28 | -3 | 37* | 29 | 13
CC(=O)c1cccc(NC(=O)NCc2ccc3c(c2)OCO3)c1 | 28 | 8 | -34 | 3 | 11 | -2
CN(C(=O)c1cccc(NC(=O)Cc2ccc(NC(=O)C3CCCN(C(=O)C4CCCC4)C3)cc2)c1)C1CCCCC1 (stereo not drawn) | nt | nt | 11 | nt | nt | nt
C/C=C/c1ccc(OCC(O)CN(C)Cc2ccc(SC)cc2)c(OC)c1 (stereo not drawn) | 31 | 25 | -2 | 20 | 20 | 24
CN1CCN(C(=O)C2=C[C@@H](C3CCCCC3)C[C@@H](OCc3ccc(CO)cc3)O2)CC1 | 11 | 7 | 9 | 24* | 23 | 10
O=C(N/N=C/c1ccc(Cl)cc1)C(=O)N1CCCCCC1 | 11 | -10 | -22 | 25* | 24 | 10
CCN(CC)S(=O)(=O)c1cnccc1N1CCN(c2cccc(Cl)c2)CC1 | 11 | 34 | 12 | 54* | 38 | 35
CC(OC(=O)c1ccc(S(=O)(=O)NCc2ccco2)cc1)C(=O)Nc1ccccc1 (stereo not drawn) | 23 | 14 | 23 | nt | 5 | -8
SMILES | NLRP3 yeast inh | tim10-1 inh | PfHsp90 set2 | NALP1 yeast inh | tim23-1 inh | TIM10 inh
O=c1oc(Nc2cccc(F)c2)nc2ccccc12 | 2 | 16 | 33 | 17 | 26 | 21
CCCc1nc2sc3ccccc3c(=O)c2c(=O)n1CCOC | 21 | 6 | nt | 0 | -6 | -21
CCOCc1c(C(=O)Nc2cc(OCC)c(N3CCOCC3)cc2OCC)oc2ccccc12 | 11 | 19 | -14 | 36* | 5 | 21
S=C(NCC1CCCO1)NC12CC3CC(CC(C3)C1)C2 (stereo not drawn) | 22 | 13 | 7 | 20* | 5 | -11
COc1ccc(C)cc1NC(=O)c1cc2ccccc2o1 | 18 | 6 | -6 | 4 | -13 | 3
CC(C)Oc1ccc(CN2CCC(n3nccc3NC(=O)CCc3ccccc3)CC2)cc1 | 7 | -13 | 4 | 26 | 1 | 12
COc1ccc(S(=O)(=O)N(C)Cc2cccs2)cc1Br | 32 | 19 | 8 | 41* | 25 | 20
CC(=O)c1cc(Cl)ccc1OC(=O)c1ccco1 | 1 | 1 | 7 | 25 | 5 | 2
Oc1cc(-c2ccncc2)cc2cccnc12 | 34 | 4 | 7 | nt | 39 | -32
CCOC(=O)CCC(=O)O[C@H]1[C@H](O[C@@H]2[C@@H](C)[C@H](O[C@H]3C[C@@](C)(OC)[C@@H](O)[C@H](C)O3)[C@@H](C)C(=O)O[C@H](CC)[C@@](C)(O)[C@H](O)[C@@H](C)C(=O)[C@H](C)C[C@@]2(C)O)O[C@H](C)C[C@@H]1N(C)C | nt | nt | -9 | 92* | nt | nt
CCN1CCCC1CN(Cc1cc2ccc(C)cc2[nH]c1=O)C(=S)Nc1ccc(F)cc1 (stereo not drawn) | 15 | 16 | 94* | -3 | 42 | 11
c1cn2cc(CSC3CCCCC3)nc2s1 | 27 | 13 | 1 | 36* | 18 | 8
Cc1ccc(NC(NC(=O)c2ccccn2)C(Cl)(Cl)Cl)cc1 (stereo not drawn) | 5 | 30 | 5 | 17 | 21 | 27
O=C(CSc1ccccc1)Nc1ccc2c(c1)C(=O)NC2=O | 3 | 4 | -23 | 10 | 12 | -3
CC(=O)c1c(-c2ccc(Cl)cc2)c2ccccc2[nH]c1=O | 24 | 2 | -8 | 13 | -12 | 17
C=CCN1c2ccccc2C(=O)C(C)S1(=O)=O (stereo not drawn) | nt | -5 | -12 | nt | 26 | 1
COc1ccc2cc1Oc1ccc(cc1)CC1c3c(cc(OC)c4c3Oc3cc5c(cc3O4)CCNC5C2)CCN1C (stereo not drawn) | 34 | -18 | nt | nt | -23 | -14
COc1ccc(NC(=O)NNC(=O)COc2ccc([N+](=O)[O-])c(C)c2)cc1OC | 17 | -11 | 2 | 6 | -11 | -1
CCOC(=O)CC1(NC(=O)C2CCC(=O)N(Cc3ccccc3OC)C2)CCCCC1 (stereo not drawn) | 15 | 1 | -18 | -8 | -7 | -1
CCN1CCN(c2nc3c(c(=O)[nH]c(=O)n3C)n2Cc2ccccc2)CC1 | 15 | -7 | 11 | 32 | -1 | 7
N#CCC(=O)Nc1ccc(C(=O)OCC(=O)NC(=O)NCc2ccco2)cc1 | 8 | -7 | 29 | nt | -4 | -2
NS(=O)(=O)c1ccc(Oc2ccc(S(N)(=O)=O)cc2)cc1 | 12 | 12 | -10 | -17 | 5 | -2
